Test results from PubChem BioAssay (NCATS).
Results filed as inconclusive are left out. Entries that show only a call come without a potency. Values without a mark were called inactive. The source made the active and inactive calls. Calls follow the shape of the dose curve; as a rule, active = well fitted inhibition curve with a large enough effect; inconclusive = small, poorly fitted or top-dose-only effect; inactive = flat fitted curve, though single readings scatter.

Test system: Zika virus NS2B-NS3 protease
Assay: Primary screen GU AMC qHTS for Zika virus inhibitors (AID 1347154); also: nearly all actives have a fitted effect of over 70% in size
Settings: Zika NS2B-NS3 unlinked protease, AMC fluorogenic substrate; series mostly up to 54.1 µM; activity change, negative = inhibition: at the top concentration
How it was run: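 Fluorogenic AMC-substrate cleavage by noncovalent NS2B-NS3 protease complex (25 nM, pH 8.0 Tris buffer with Tween 20) followed for 15 minutes at room temperature (~20% conversion). Percent inhibition from ex340/em450 signal change, fitted by 4-parameter Hill equation.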

SMILES	Potency	activity change, negative = inhibition
Nc1cc(C(Cl)=C(Cl)Cl)c(S(N)(=O)=O)cc1S(N)(=O)=O	inactive	
N=C(N=C(N)N)N1CCOCC1	inactive	
CCOC(=O)C1=C[C@@H](OC(CC)CC)[C@H](NC(C)=O)[C@@H](N)C1		-0.505%
COc1cc(OC)c(C(=O)CCCN2CCCC2)c(OC)c1	inactive	
CN(C)CCCC1(c2ccc(F)cc2)OCc2cc(C#N)ccc21 (stereo not given)		-2.37%
O=C1c2ccccc2-c2n[nH]c3cccc1c23	inactive	
COc1c2occc2cc2ccc(=O)oc12	inactive	
Nc1ccc(S(N)(=O)=O)cc1	inactive	
Nc1cccc2c1CN(C1CCC(=O)NC1=O)C2=O (stereo not given)	inactive	
Cc1cccc(C#Cc2ccccc2)n1	inactive	
CCCCC(CC)COC(=O)C(C#N)=C(c1ccccc1)c1ccccc1 (stereo not given)		5.98%
COCCCN1CCC(NC(=O)c2cc(Cl)c(N)c3c2OCC3)CC1	inactive	
COc1cc2c(N3CCN(C(=O)Nc4ccc(OC(C)C)cc4)CC3)ncnc2cc1OCCCN1CCCCC1	inactive	
COc1ccc2cc([C@H](C)C(=O)O)ccc2c1	inactive	
Cc1ncc([N+](=O)[O-])n1CC(C)O (stereo not given)	inactive	
O=c1cc(N2CCOCC2)oc2c(-c3ccccc3)cccc12	inactive	
CCC(C)(Oc1ccc(C2(c3ccc(OC(C)(CC)C(=O)O)cc3)CCCCC2)cc1)C(=O)O (stereo not given)		-1.12%
CC(C)(S)[C@@H](N)C(=O)O		5.39%
COC(=O)C1=C(C)NC(C)=C(C(=O)OC(C)C)C1c1cccc2nonc12 (stereo not given)	inactive	
CC(C)[C@H](N)C(=O)OCCOCn1cnc2c(=O)[nH]c(N)nc21	inactive	
